# Assays:
# Test in all cases: DAPPL (digital affinity profiling via proximity ligation, sequencing); 10 mM Tris-HCl pH 7.5, 50 mM NaCl, 1 mM DTT, 4% glycerol, room temperature, 30 min; GST-TFs on glutathione beads, 16-mer random dsDNA library, 0.1% formaldehyde crosslink after washing; high values mean tight binding
# FLI1 = target: T1, FLI1 (Homo sapiens, UniProt Q01543 1-452); conditions: protein: recombinant; tags: N-terminal GST; dsDNA, one strand shown
# T1 sequence: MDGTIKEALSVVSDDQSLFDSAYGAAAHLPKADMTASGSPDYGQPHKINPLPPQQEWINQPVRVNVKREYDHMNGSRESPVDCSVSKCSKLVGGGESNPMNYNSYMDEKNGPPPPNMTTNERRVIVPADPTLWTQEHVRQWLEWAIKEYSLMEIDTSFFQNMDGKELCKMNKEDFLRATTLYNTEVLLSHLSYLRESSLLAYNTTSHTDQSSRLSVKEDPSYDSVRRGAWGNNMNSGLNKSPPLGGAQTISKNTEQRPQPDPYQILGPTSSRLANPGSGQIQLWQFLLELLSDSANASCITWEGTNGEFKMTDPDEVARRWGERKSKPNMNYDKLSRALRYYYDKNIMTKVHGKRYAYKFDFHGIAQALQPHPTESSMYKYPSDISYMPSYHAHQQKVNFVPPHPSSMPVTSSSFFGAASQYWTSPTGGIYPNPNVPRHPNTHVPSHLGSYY
# In short: (§1)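 Beads coated with glutathione captured GST-fused human transcription factors that had been expressed in yeast, and the factors were then given DNA barcodes and pooled with a tag-only sample. The pools were incubated with 200 nmole of a random double-stranded 16-mer DNA library in Tris/NaCl/DTT/glycerol buffer for 30 min at room temperature, washed, crosslinked with 0.1% formaldehyde and proximity-ligated with BsaI/T4 ligase at 37 °C for 1 h. PCR amplification and Illumina NextSeq500 sequencing came last. Binding signal is each hexamer's read frequency for a factor divided by its frequency for the tag-only sample.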
# ELK1 = target: T2, ELK1 (Homo sapiens, UniProt P19419 1-428); conditions: protein: recombinant; tags: N-terminal GST; dsDNA, one strand shown
# T2 sequence: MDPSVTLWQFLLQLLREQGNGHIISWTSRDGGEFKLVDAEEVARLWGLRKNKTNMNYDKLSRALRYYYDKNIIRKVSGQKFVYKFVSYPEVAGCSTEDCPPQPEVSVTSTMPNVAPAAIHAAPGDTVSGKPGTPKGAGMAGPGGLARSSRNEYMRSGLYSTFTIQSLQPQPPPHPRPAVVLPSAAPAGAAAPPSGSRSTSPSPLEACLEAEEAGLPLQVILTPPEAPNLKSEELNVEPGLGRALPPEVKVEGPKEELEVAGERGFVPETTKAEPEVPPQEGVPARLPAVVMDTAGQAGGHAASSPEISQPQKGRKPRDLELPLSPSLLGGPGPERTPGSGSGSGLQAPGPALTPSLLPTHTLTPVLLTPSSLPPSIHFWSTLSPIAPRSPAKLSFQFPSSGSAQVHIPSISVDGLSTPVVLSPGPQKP
# In short: as §1
# GABPA = target: T3, GABPA (Homo sapiens, UniProt Q06546 1-454); conditions: protein: recombinant; tags: N-terminal GST; dsDNA, one strand shown
# T3 sequence: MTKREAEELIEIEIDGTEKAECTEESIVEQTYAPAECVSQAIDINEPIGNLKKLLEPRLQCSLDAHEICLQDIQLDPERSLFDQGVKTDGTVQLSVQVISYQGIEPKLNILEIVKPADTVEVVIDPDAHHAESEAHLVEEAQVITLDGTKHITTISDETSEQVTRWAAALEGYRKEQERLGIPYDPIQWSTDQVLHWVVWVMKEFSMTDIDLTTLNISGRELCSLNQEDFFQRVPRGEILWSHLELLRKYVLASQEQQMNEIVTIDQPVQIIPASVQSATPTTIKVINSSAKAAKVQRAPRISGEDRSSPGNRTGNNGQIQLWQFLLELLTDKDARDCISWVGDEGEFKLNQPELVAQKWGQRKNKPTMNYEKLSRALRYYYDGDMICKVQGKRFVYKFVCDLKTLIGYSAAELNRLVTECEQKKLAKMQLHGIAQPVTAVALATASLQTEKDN
# In short: as §1
# ERG = target: T4, ERG (Homo sapiens, UniProt P11308 1-479); conditions: protein: recombinant; tags: N-terminal GST; dsDNA, one strand shown
# T4 sequence: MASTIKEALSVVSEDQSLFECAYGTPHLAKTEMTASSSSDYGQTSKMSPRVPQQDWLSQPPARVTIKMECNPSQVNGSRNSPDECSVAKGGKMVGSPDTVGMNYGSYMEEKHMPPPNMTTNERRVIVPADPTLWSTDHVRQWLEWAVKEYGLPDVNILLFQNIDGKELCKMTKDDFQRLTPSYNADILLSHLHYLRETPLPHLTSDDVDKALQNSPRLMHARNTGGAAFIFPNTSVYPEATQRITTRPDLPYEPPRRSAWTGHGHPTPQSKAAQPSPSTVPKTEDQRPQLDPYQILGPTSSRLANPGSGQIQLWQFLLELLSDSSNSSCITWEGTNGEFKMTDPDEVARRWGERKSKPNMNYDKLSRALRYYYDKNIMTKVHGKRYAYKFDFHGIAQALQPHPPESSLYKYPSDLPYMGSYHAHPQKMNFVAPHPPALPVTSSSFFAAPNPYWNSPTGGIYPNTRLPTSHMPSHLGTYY
# In short: as §1
# ELF1 = ELF1 (Homo sapiens, UniProt P32519 1-619); conditions: protein: recombinant; tags: N-terminal GST; dsDNA, one strand shown
# In short: as §1
# EHF = target: T5, EHF (Homo sapiens, UniProt Q9NZC4 1-300); conditions: protein: recombinant; tags: N-terminal GST; dsDNA, one strand shown
# T5 sequence: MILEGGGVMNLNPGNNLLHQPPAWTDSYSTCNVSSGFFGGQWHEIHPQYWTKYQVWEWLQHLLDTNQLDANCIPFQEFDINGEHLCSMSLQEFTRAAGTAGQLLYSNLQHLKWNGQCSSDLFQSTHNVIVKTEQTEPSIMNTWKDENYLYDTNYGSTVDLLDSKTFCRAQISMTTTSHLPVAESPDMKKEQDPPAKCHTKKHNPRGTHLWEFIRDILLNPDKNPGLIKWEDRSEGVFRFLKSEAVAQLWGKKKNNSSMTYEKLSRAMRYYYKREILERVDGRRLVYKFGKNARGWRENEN
# In short: as §1
# SPI1 = SPI1 (Homo sapiens, UniProt P17947 1-270); conditions: protein: recombinant; tags: N-terminal GST; dsDNA, one strand shown
# In short: as §1
# SPIB = SPIB (Homo sapiens, UniProt Q01892 1-262); conditions: protein: recombinant; tags: N-terminal GST; dsDNA, one strand shown
# In short: as §1
# ELK3 = target: T6, ELK3 (Homo sapiens, UniProt P41970 1-407); conditions: protein: recombinant; tags: N-terminal GST; dsDNA, one strand shown
# T6 sequence: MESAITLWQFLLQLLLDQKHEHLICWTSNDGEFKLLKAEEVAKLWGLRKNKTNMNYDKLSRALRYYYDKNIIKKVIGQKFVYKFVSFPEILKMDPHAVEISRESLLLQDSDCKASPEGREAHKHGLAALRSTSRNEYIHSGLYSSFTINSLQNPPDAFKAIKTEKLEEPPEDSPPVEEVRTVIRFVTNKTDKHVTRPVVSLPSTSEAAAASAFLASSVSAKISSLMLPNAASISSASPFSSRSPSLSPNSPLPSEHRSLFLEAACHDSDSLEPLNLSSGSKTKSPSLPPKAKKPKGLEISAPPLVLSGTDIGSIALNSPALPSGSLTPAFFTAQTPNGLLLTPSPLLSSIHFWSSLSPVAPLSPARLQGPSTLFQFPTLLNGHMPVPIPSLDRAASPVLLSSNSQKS
# In short: as §1
# FEV = target: T7, FEV (Homo sapiens, UniProt Q99581 1-238); conditions: protein: recombinant; tags: N-terminal GST; dsDNA, one strand shown
# T7 sequence: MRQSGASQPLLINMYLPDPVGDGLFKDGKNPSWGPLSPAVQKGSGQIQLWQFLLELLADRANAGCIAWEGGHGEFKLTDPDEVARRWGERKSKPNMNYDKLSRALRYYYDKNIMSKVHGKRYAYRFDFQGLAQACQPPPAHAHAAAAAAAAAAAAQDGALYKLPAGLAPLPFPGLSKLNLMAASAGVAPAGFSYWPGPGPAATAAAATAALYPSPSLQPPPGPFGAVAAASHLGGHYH
# In short: as §1
# ETV5 = ETV5 (Homo sapiens, UniProt P41161 1-510); conditions: protein: recombinant; tags: N-terminal GST; dsDNA, one strand shown
# In short: as §1
# HSF1 = HSF1 (Homo sapiens, UniProt Q00613 1-529); conditions: protein: recombinant; tags: N-terminal GST; chain copies: 3; dsDNA, one strand shown
# In short: as §1
# SPIC = target: T8, SPIC (Homo sapiens, UniProt Q8N5J4 1-248); conditions: protein: recombinant; tags: N-terminal GST; dsDNA, one strand shown
# T8 sequence: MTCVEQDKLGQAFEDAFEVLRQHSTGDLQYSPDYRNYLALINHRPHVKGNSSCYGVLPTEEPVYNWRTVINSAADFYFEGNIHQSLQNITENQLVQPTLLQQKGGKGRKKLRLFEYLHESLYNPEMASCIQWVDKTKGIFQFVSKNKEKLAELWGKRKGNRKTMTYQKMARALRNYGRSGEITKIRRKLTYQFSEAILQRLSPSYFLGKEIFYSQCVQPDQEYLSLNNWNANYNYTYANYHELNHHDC
# In short: as §1
# ELF4 = ELF4 (Homo sapiens, UniProt Q99607 1-663); conditions: protein: recombinant; tags: N-terminal GST; dsDNA, one strand shown
# In short: as §1
# ELK4 = target: T9, ELK4 (Homo sapiens, UniProt P28324-2 1-405); conditions: protein: recombinant; tags: N-terminal GST; dsDNA, one strand shown
# T9 sequence: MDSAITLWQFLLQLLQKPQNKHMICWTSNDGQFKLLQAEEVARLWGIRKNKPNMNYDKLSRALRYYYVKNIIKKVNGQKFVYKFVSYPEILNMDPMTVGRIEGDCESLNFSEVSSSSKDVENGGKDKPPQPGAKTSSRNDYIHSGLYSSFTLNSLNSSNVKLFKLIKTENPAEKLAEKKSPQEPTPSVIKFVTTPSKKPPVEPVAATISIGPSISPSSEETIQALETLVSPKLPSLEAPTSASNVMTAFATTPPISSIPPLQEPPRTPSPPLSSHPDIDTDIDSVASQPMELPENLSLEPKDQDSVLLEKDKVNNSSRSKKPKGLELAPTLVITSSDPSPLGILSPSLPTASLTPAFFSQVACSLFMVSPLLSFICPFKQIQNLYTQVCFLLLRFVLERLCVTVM
# In short: as §1
# ETV2 = target: T10, ETV2 (Homo sapiens, UniProt O00321 1-342); conditions: protein: recombinant; tags: N-terminal GST; dsDNA, one strand shown
# T10 sequence: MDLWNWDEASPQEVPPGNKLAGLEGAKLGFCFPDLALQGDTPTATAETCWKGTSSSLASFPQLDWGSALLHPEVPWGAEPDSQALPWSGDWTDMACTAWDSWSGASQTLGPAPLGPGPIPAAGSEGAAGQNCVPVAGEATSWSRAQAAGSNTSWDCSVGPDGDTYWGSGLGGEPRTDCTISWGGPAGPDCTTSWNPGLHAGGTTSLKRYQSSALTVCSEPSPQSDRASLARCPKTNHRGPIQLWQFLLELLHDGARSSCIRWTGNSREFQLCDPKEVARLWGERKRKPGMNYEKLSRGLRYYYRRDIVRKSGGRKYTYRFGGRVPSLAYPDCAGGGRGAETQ
# In short: as §1
# ELF3 = target: T11, ELF3 (Homo sapiens, UniProt P78545 1-371); conditions: protein: recombinant; tags: N-terminal GST; dsDNA, one strand shown
# T11 sequence: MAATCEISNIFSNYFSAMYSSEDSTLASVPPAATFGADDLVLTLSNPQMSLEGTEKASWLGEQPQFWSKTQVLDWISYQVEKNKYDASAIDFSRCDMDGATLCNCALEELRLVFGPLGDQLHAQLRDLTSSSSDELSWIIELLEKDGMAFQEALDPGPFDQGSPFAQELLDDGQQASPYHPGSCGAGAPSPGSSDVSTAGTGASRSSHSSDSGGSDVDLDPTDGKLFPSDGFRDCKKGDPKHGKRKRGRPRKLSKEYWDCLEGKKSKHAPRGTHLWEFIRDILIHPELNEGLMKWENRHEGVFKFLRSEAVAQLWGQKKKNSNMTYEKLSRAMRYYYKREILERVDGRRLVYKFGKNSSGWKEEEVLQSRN
# In short: as §1
# CRX = CRX (Homo sapiens, UniProt O43186 1-299); conditions: protein: recombinant; tags: N-terminal GST; dsDNA, one strand shown
# In short: as §1
# ETV1 = ETV1 (Homo sapiens, UniProt P50549 1-477); conditions: protein: recombinant; tags: N-terminal GST; dsDNA, one strand shown
# In short: as §1
# Sequence of CRX (O43186 whole entry): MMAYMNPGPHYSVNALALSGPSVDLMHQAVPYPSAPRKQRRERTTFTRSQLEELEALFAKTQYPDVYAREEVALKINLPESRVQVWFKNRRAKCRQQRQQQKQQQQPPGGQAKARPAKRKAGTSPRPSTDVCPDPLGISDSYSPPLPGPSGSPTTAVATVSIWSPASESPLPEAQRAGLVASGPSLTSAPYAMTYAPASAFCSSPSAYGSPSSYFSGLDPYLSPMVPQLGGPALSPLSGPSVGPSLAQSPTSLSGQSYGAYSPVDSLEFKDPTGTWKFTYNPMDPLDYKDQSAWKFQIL
# Sequence of ETV5 (P41161 whole entry): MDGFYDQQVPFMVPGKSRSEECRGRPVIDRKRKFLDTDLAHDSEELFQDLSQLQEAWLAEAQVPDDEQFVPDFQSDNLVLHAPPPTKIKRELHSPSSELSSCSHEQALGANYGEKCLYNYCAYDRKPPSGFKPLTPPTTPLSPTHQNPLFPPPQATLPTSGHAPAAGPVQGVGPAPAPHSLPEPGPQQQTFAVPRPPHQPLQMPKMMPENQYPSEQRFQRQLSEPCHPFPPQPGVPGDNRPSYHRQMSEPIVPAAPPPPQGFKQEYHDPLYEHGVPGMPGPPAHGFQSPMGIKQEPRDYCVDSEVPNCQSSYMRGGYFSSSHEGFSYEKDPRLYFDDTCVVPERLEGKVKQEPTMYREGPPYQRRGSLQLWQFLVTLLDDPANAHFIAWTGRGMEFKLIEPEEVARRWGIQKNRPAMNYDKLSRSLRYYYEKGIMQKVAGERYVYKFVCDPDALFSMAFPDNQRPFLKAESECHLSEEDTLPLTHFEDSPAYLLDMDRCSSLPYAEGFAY
# Sequence of ELF1 (P32519 whole entry): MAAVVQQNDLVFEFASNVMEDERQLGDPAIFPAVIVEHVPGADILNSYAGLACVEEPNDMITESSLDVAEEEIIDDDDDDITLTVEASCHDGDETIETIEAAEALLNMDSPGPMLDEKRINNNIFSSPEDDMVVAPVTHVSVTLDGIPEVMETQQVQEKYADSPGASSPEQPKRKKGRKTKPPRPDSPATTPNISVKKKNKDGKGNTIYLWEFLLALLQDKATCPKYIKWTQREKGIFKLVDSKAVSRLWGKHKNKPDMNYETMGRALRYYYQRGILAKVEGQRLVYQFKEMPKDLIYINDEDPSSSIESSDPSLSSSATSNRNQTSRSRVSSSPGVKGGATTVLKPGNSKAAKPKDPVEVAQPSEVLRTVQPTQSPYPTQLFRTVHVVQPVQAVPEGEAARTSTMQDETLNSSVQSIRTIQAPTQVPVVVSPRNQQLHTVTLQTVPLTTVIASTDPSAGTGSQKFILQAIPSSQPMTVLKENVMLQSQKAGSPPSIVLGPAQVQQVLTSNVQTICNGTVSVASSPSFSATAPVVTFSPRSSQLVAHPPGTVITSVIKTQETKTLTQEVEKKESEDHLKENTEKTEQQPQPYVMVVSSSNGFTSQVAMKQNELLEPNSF
# Sequence of SPIB (Q01892 whole entry): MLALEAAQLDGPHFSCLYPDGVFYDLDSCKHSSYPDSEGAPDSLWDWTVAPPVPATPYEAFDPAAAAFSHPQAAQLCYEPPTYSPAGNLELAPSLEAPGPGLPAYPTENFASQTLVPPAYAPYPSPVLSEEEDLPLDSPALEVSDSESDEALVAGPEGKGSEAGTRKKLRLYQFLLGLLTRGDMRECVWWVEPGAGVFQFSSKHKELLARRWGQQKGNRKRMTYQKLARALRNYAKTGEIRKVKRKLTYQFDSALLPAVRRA
# Sequence of ETV1 (P50549 whole entry): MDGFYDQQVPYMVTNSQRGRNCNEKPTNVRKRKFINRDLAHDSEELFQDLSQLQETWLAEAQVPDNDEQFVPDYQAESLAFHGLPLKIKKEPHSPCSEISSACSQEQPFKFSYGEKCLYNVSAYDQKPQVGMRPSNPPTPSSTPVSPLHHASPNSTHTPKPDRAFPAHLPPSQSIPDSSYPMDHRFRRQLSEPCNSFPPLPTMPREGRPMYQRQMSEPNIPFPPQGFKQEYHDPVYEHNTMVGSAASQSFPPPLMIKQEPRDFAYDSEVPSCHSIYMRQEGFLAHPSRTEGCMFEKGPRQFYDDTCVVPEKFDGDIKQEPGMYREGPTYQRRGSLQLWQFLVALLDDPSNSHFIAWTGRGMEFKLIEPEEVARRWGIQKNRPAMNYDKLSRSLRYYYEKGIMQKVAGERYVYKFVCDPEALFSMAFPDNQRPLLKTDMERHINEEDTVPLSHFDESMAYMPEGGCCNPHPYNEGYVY
# Sequence of HSF1 (Q00613 whole entry): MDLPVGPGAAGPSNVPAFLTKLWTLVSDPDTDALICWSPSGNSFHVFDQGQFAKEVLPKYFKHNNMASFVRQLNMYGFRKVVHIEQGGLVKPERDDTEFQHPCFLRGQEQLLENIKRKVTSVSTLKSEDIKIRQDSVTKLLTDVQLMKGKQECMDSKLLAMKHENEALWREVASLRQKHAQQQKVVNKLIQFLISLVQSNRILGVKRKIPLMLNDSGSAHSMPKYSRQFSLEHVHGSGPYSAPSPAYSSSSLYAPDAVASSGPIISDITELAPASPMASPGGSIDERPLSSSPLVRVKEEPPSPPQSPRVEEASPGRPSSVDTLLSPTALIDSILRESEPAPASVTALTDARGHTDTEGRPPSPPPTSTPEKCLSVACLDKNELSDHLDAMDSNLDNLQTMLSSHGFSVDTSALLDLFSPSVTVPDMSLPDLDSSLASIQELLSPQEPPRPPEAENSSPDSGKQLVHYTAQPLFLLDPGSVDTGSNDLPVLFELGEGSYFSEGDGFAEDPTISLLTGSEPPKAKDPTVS
# Sequence of ELF4 (Q99607 whole entry): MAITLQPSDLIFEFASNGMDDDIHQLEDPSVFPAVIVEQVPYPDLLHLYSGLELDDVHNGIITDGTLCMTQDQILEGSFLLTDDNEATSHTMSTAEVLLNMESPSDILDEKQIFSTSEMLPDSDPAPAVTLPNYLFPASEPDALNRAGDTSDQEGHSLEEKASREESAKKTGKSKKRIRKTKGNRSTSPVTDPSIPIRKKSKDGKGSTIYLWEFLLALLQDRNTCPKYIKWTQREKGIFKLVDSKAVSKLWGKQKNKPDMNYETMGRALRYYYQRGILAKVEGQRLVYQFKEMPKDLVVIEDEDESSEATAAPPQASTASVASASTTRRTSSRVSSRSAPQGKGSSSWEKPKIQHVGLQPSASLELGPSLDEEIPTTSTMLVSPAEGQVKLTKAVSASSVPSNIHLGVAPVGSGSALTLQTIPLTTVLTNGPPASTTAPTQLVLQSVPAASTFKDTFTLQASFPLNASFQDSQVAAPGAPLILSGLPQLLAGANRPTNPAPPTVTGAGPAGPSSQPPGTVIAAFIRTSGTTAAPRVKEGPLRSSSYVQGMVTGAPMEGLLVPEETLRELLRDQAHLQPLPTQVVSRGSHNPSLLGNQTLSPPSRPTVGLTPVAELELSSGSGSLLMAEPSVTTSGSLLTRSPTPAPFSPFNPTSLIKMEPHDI
sequence,measurement,setting,value
TTTTTT,binding signal,FLI1,"1.12 fold enrichment (6-mer frequency, TF over GST control)"
same,binding signal,ELK1,"1.05 fold enrichment (6-mer frequency, TF over GST control)"
same,binding signal,GABPA,"1.25 fold enrichment (6-mer frequency, TF over GST control)"
same,binding signal,ERG,"1.12 fold enrichment (6-mer frequency, TF over GST control)"
same,binding signal,ELF1,"1.25 fold enrichment (6-mer frequency, TF over GST control)"
same,binding signal,EHF,"1.2 fold enrichment (6-mer frequency, TF over GST control)"
same,binding signal,SPI1,"1.36 fold enrichment (6-mer frequency, TF over GST control)"
same,binding signal,SPIB,"1.22 fold enrichment (6-mer frequency, TF over GST control)"
same,binding signal,ELK3,"1.34 fold enrichment (6-mer frequency, TF over GST control)"
same,binding signal,FEV,"1.17 fold enrichment (6-mer frequency, TF over GST control)"
same,binding signal,ETV5,"1.23 fold enrichment (6-mer frequency, TF over GST control)"
same,binding signal,HSF1,"1.23 fold enrichment (6-mer frequency, TF over GST control)"
same,binding signal,SPIC,"1.3 fold enrichment (6-mer frequency, TF over GST control)"
same,binding signal,ELF4,"1.19 fold enrichment (6-mer frequency, TF over GST control)"
same,binding signal,ELK4,"1.17 fold enrichment (6-mer frequency, TF over GST control)"
same,binding signal,ETV2,"1.4 fold enrichment (6-mer frequency, TF over GST control)"
same,binding signal,ELF3,"1.33 fold enrichment (6-mer frequency, TF over GST control)"
same,binding signal,CRX,"1.24 fold enrichment (6-mer frequency, TF over GST control)"
same,binding signal,ETV1,"1.36 fold enrichment (6-mer frequency, TF over GST control)"

# — publication PMC7862700, “An all-to-all approach to the identification of sequence-specific readers for epigenetic DNA modifications on cytosine”
